# In PubChem BioAssay (NCATS):
# Where “and” joins values, the source holds several entries; their conditions need not be identical. Identical values can stand only once. Inconclusive results are not listed. Where a call stands in place of a potency, no number is given. A number with no mark means an inactive call. Calls of active or inactive are those of the source. Calls follow the shape of the dose curve; as a rule, active = well fitted inhibition curve with a large enough effect; inconclusive = small, poorly fitted or top-dose-only effect; inactive = flat fitted curve, though single readings scatter.
# Key:
# [1] = qHTS profiling for inhibitors of Plasmodium falciparum proliferation (AID 504749); also: nearly all actives have a fitted effect of over 60% in size; settings: P. falciparum in erythrocytes, SYBR Green DNA, 72 h
# Procedure, shortened: (§1)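 Fluorescence of SYBR Green-bound parasite DNA, read at 485/535 nm, served as the growth measure. Infected erythrocytes were cultured with compound 72 h; artemisinin (0.29 uM) and DMSO wells defined the normalization range.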
# 3D7 = assay: as above; settings: P. falciparum in erythrocytes, SYBR Green DNA, 72 h; series mostly up to 28.7 µM
# Procedure, shortened: as §1
# 7G8 = assay: as above; settings: P. falciparum in erythrocytes, SYBR Green DNA, 72 h; series mostly up to 28.7 µM
# Procedure, shortened: as §1
# AA1029 = assay: as above; settings: P. falciparum in erythrocytes, SYBR Green DNA, 72 h; series mostly up to 28.7 µM
# Procedure, shortened: as §1
# [2] = at 28.7 µM (top of the series), parasite line A
# [3] = at 28.7 µM (top of the series), parasite line B
# [4] = at 12.8 µM (top of the series), parasite line A
# [5] = at 12.8 µM (top of the series), parasite line B
# Potency is read from the fitted curve at half-maximal effect.
SMILES,"activity, negative = inhibition [1, 2]","activity, negative = inhibition [1, 3]",Potency (3D7),Potency (7G8),Potency (AA1029),"activity, negative = inhibition [1, 4] [%]","activity, negative = inhibition [1, 5] [%]",Potency ([1]; parasite line A)
CC(O)CN(CCN(CC(C)O)CC(C)O)CC(C)O (centres undefined),7.8%,-1.51%,inactive,inactive,inactive,,,
Cc1cccc(C)c1NC(=O)CN(CC(=O)O)CC(=O)O,13.4%,2.17%,inactive,inactive,inactive,,,
Cc1cc(CC(=O)O)n(C)c1C(=O)c1ccc(Cl)cc1,-8.03% and -6.63%,-3.67% and -0.286%,inactive,inactive,inactive,,,
O=C(O)CN1C(=O)c2cccc3cccc(c23)C1=O,-2.87%,1.81%,inactive,inactive,inactive,,,
CCC(=O)c1ccc(O)cc1,12.2%,2.42%,inactive,inactive,inactive,,,
NS(=O)(=O)c1cc2c(cc1Cl)NC(CSCc1ccccc1)=NS2(=O)=O,,,inactive,inactive,inactive,2.74,12.8,
O=c1cc[nH]c(=S)[nH]1,1.45%,6.46%,inactive,inactive,inactive,,,
CCn1cc(C(=O)O)c(=O)c2cnc(N3CCNCC3)nc21,,,inactive,inactive,inactive,7.13,-22.6,
CC(=O)Oc1ccc(C2(c3ccc(OC(C)=O)cc3)C(=O)Nc3ccccc32)cc1,5.01% and 7.68%,2.92% and 4.08%,inactive,inactive,inactive,,,
O=C(O)COc1nn(Cc2ccccc2)c2ccccc12,1.43%,10.4%,inactive,inactive,inactive,,,
NC(=O)NNc1ccccc1,-7.35% and 18%,13.9% and 11.9%,inactive,inactive,inactive,,,
CCN(CC)CCSC(=O)C(c1ccccc1)c1ccccc1,10.5% and 6.38%,-0.418% and -7.05%,inactive,inactive,inactive,,,
[O-][n+]1cccc(CO)c1,-0.247%,11.6%,inactive,inactive,inactive,,,
CC(=O)Nc1ccc(/C=N/NC(N)=S)cc1,9.12% and 9.39%,6.45% and 8.83%,inactive,inactive,inactive,,,
CCCOC(=O)c1ccccc1,-2.05%,2.76%,inactive,inactive,inactive,,,
O=C(O)CC(O)C(=O)O (centres undefined),10.4%,3.5%,inactive,inactive,inactive,,,
COc1ccccc1O,6.24%,17.1%,inactive,inactive,inactive,,,
C[C@](N)(Cc1ccc(O)cc1)C(=O)O,4.44%,11.9%,inactive,inactive,inactive,,,
Oc1cccc(O)c1,9.04%,15.9%,inactive,inactive,inactive,,,
COc1ccc(S(=O)(=O)Nc2nnc(CC(C)C)s2)cc1,3.77% and -5.99%,15.9% and -5.44%,inactive,inactive,inactive,,,
CCN(CC)CCNC(=O)c1cc(Cl)c(N)cc1OC,11.7%,-3.16%,inactive,inactive,inactive,,,
CC(=O)NC(Cc1ccccc1)C(=O)O (centres undefined),3.68%,2.97%,inactive,inactive,inactive,,,

SMILES,"activity, negative = inhibition [1, 2]","activity, negative = inhibition [1, 3]",Potency (3D7),Potency (7G8),Potency (AA1029),"activity, negative = inhibition [1, 4] [%]","activity, negative = inhibition [1, 5] [%]",Potency ([1]; parasite line A)
CC(=O)CCC(=O)O,10.3%,-7.9%,inactive,inactive,inactive,,,
COc1cc(C(=O)N2CCOCC2)cc(OC)c1OC,13.6% and -1.06%,0.0617% and 7.6%,inactive,inactive,inactive,,,
Cc1cc2c(cc1S(N)(=O)=O)S(=O)(=O)CCC2,,,inactive,inactive,inactive,-1.89,2.51,
CC(=O)c1ccc2c(c1)N(CCCN(C)C)c1ccccc1S2,,,inactive,inactive,inactive,7.32,-24.3,
Nc1ccc(S(=O)(=O)NC(=O)c2ccccc2)cc1,,,inactive,inactive,inactive,10.4,13.1,
COc1ccc(Cl)cc1C(=O)NCCc1ccc(S(=O)(=O)NC(=O)NC2CCCCC2)cc1,10.8%,8.21%,inactive,inactive,inactive,,,
O=Cc1ccccc1C=O,-1.21%,5.64%,inactive,inactive,inactive,,,
Cc1cccc(Nc2cc(Cl)nc(SCC(=O)O)n2)c1C,11.5%,13.9%,inactive,inactive,inactive,,,
CSc1ccc2c(c1)C(N1CCN(C)CC1)Cc1ccccc1S2 (centres undefined),,,,10 µM (active),,,,
NC(=O)N/N=C/c1ccc([N+](=O)[O-])o1,,,8.91 µM (active),10 µM (active),,,,12.6 µM (active)
Cc1cc(C(C#N)c2ccc(Cl)cc2)c(Cl)cc1NC(=O)c1cc(I)cc(I)c1O (centres undefined),8.49%,7.42%,inactive,,inactive,,,
COCCOC(=O)C1=C(C)NC(C)=C(C(=O)OC/C=C/c2ccccc2)C1c1cccc([N+](=O)[O-])c1 (centres undefined),,,12.6 µM (active),7.94 µM (active),8.91 µM (active),,,
OCc1cc(C(O)CNCCCCCCOCCCCc2ccccc2)ccc1O (centres undefined),,-10.7%,inactive,,inactive,,,
O=S(=O)(O)NC1CCCCC1,2.07%,5.79%,inactive,inactive,inactive,,,
CC(C)(C)NCC(O)COc1ccc(NC(=O)NC2CCCCC2)cc1 (centres undefined),,2.44%,inactive,,inactive,,,
O=C1NC(=O)[C@@]2(CCOc3ccc(F)cc32)N1,7.16%,9.22%,inactive,inactive,inactive,,,
[Cl][In]([Cl])[Cl],-23.4%,-19.4%,,2 µM (active),inactive,,,
COC(=O)C1=C(C)NC(C)=C(C(=O)OC)C1c1ccccc1[N+](=O)[O-],-7.51%,-24%,inactive,,inactive,,,
CC1(C)CO[C@@H](CC(=O)O)CN1,1.48%,5.08%,inactive,inactive,inactive,,,
CC(C(O)c1ccc(O)cc1)N1CCC(Cc2ccccc2)CC1 (centres undefined),,,,8.91 µM (active),,,,
CC[C@@]1(c2ccccc2)NC(=O)N(C)C1=O,-2.42%,13.3%,inactive,,inactive,,,
O=S(=O)(O)c1cc(I)c(O)c2ncccc12,12%,-2.06%,inactive,,inactive,,,
